# Laboratory results taken from PubChem BioAssay AID624481 (The Scripps Research Institute Molecular Screening Center, 2012).
# Unmarked numbers belong to inactive results. Calls of active or inactive are those of the source. Cut-off read from the data, not from the text of the source: active = inhibition above about 50%; inactive = the rest.
# Biological target: Prolyl endopeptidase-like (Mus musculus) (UniProt Q8C167)
# Assay: purified PREPL inhibitors, PREPL inhibitor project, biochemical, gel-based competitive ABPP, fluorescence, HTS hits (AID 624481)
# Conditions: at 20 µM, stronger effect = higher value
# Prolyl endopeptidase-like (Mus musculus), sequence (Q8C167 whole entry, looked up): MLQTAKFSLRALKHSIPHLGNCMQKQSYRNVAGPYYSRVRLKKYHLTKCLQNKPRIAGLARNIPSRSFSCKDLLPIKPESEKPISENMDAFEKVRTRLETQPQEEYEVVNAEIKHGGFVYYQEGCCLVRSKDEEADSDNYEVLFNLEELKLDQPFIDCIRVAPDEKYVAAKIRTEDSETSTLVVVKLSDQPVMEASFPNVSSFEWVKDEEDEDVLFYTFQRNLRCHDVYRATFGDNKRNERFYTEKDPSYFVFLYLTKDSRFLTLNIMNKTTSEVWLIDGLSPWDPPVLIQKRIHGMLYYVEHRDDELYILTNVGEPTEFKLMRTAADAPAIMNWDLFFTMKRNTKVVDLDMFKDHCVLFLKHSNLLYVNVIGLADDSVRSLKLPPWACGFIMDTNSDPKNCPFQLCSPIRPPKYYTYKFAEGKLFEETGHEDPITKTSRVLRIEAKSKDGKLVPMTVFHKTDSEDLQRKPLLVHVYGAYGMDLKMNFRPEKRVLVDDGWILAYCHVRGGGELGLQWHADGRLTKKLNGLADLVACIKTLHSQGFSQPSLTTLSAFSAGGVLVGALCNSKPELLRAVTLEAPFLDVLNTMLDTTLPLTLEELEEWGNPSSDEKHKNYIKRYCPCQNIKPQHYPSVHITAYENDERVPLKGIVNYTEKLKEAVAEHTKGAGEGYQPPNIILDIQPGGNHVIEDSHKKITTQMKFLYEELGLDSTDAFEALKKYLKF
row,SMILES,inhibition
1,CCN1C(=O)CC(c2ccccc2)N(C2CCCC2)c2nc(Nc3ccc(C(=O)NC4CCN(C)CC4)cc3OC)ncc21 (centres undefined),-25%
2,COc1ccc2nc(C)cc(NN=Cc3cccc(OC)c3O)c2c1,-23%
3,CCCCCCCCCCCCCCCC[N+](C)(C)CCN(Cc1ccc(OC)cc1)c1ncccn1,81% (active)
4,O=C(C1=C[C@@H](c2ccc(C(F)(F)F)cc2)C[C@@H](OCc2ccc(CO)cc2)O1)N1CCN(Cc2ccc3c(c2)OCO3)CC1,-49%
5,CC[C@@H](C)[C@@H]1CN([C@@H](CN2CCC[C@H]2CN2C(N)=NC[C@H]2C(C)C)C(C)C)C(=N)N1CCCC1CCCC1,-53%
6,CN(CC(=O)Nc1ccc(Cl)cc1)C(=O)c1cccc(S(=O)(=O)N2CCN(Cc3ccccc3)CC2)c1,1%
7,CN(C)CCCNc1cc(C(C)(C)C)nc2c(-c3ccccc3)cnn12,-34%
8,c1ccc(-c2nc3ccccn3c2NC2CCCC2)nc1,-69%
9,C(=NNc1nc2ccccc2[nH]1)c1c[nH]c2ccccc12,36%
10,O=C1c2ccccc2C(=O)c2c1cccc2N1CCN(C/C=C/c2ccccc2)CC1,-116%
11,C#CCOCCOCCOCCNc1nc(N2CCN(C(=O)CCCCCCCCCCNC(=O)[C@H](CCCCN)n3cc(CCO)nn3)CC2)nc(N2CCN(C(=O)CCCCCCCCCCNC(=O)[C@H](CCCN=C(N)N)n3cc(C[C@@H](C)CC)nn3)CC2)n1,-34%
12,Cc1ccccc1C(=O)N1CCN(c2ccc(NC(=O)CSc3ccc(Cl)cc3)cc2)CC1,-27%
13,Nc1nc(-c2ccccc2)c(N=Nc2ccccc2Cl)s1,-9%
14,Oc1c(CN2CCCC2)cc(COCc2ccccc2)c2cccnc12,-64%
15,C#CCOCCOCCOCCNc1nc(N2CCN(C(=O)C(Cc3cc4ccccc4[nH]3)n3cc(C(N)C(C)CC)nn3)CC2)nc(N2CCN(C(=O)C(Cc3cc4ccccc4[nH]3)n3cc(C(N)C(C)CC)nn3)CC2)n1 (centres undefined),-161%
16,Cc1ccc2c(CC(=O)Nc3ccc(N4CCN(C)CC4)cc3C)coc2c1,-3%
17,CN(C)CCN1C(=O)C(O)=C(C(=O)c2cc3ccccc3o2)C1c1ccc(N(C)C)cc1 (centres undefined),-47%
18,Cc1ccc(OCC(=O)Nc2ccc(N3CCN(C(=O)c4ccco4)CC3)cc2)cc1C,44%
19,CN(C)c1ccc(C(CNC(=O)c2ccc(-c3ccccc3)cc2)N2CCOCC2)cc1 (centres undefined),-7%
20,CCC(CN(C)C)Oc1cc(NCc2ccccc2)c2ncn(C(C)C)c2c1 (centres undefined),-65%
21,O=C(c1ccccc1)N1CCN(c2ccc(NCc3ccc4c(c3)OCO4)cc2)CC1,-17%
22,CCCCNc1c(-c2ccc(SC(C)CC)cc2)nc2cnccn12 (centres undefined),-22%
23,C#CCOCCOCCOCCNc1nc(N2CCN(C(=O)CCCCCCCCCCNC(=O)[C@H](CCCCN)n3cc(C)nn3)CC2)nc(N2CCN(C(=O)CCCCCCCCCCNC(=O)[C@H](CCCN=C(N)N)n3cc(C[C@@H](C)CC)nn3)CC2)n1,-58%
24,Cc1ccc(C)c(-c2nn(-c3cc(N4CCN(CCO)CC4)ccc3[N+](=O)[O-])c(=O)c3ccccc23)c1,7%
25,CN(C)c1nc(-c2ccccn2)nnc1-c1ccccc1,-28%

row,SMILES,inhibition
1,CCC[C@@H](CN1CCC[C@H]1CN1C(N)=NC[C@@H]1Cc1ccccc1)N1C[C@@H]([C@H](C)CC)N(CCCC2CCCC2)C1=N,9%
2,COc1ccc(C(=O)c2coc3ccc(O)c(CN4CCOCC4)c23)cc1,-78%
3,Cc1c(CN(C)C)c2c(n1Cc1ccccc1)C(=O)c1ccc(Br)cc1-2,-33%
4,Cc1sc2ncnc(NN=Cc3ccccc3O)c2c1C,-89%
5,COc1ccc(C)cc1Nc1n[n+](-c2ccccc2)c(-c2ccc(OC)c(OC)c2OC)s1,-41%
6,COc1ccc(C2CC(c3cccc(Cl)c3)n3nc(N)nc3N2)cc1 (centres undefined),-29%
7,CCN1/C(=C/c2ccc3ccc(C)cc3[n+]2CC)Sc2ccccc21,-19%
8,CCOc1ccc(Nc2nc(NCC3CCCO3)c3ccccc3n2)cc1 (centres undefined),12%
9,CNC(=S)N1N=C(c2ccc(OC)cc2)CC1c1ccc(N(C)C)cc1 (centres undefined),-55%
10,Nc1nn(-c2ccccc2)c(N)c1N=Nc1ccccc1,-16%
11,Nc1c(Cl)ncnc1NN=Cc1ccc2ccccc2n1,-48%
12,CC1(C)N=C(N)N=C(N)N1c1ccc(Oc2ccc(Cl)cc2)c(Cl)c1,-35%
13,CC(C)(C)n1cnc2cc(NCc3ccc(Br)cc3)ccc21,-12%
14,Clc1cccc(-c2ccc(C3Nc4cccc5cccc(c45)N3)o2)c1,100% (active)
15,COc1cc2[nH]c3c(N4CCN(c5ccccn5)CC4)ncnc3c2cc1OC,1%
16,C#CCOCCOCCOCCNc1nc(N2CCN(C(=O)[C@H](Cc3ccc(O)cc3)n3cc([C@@H](N)CC(C)C)nn3)CC2)nc(N2CCN(C(=O)[C@H](Cc3cc4ccccc4[nH]3)n3cc([C@@H](N)CC(C)C)nn3)CC2)n1,-77%
17,C#CCOCCOCCOCCNc1nc(N2CCN(C(=O)CCCCCCCCCCNC(=O)Cn3cc(CCCCCN)nn3)CC2)nc(N2CCN(C(=O)CCCCCCCCCCNC(=O)Cn3cc(CCCCCN)nn3)CC2)n1,-99%
18,O=C(CSc1ccccc1F)Nc1ccc(N2CCOCC2)cc1,-55%
19,CN(C)c1ccc(C(CN)c2c[nH]c3ccccc23)cc1 (centres undefined),-86%
20,CN1CCN(CCCN2c3ccccc3Sc3ccc(Cl)cc32)CC1,-90%
21,CCN(CC)CCNc1ccc(CO)c2sc3ccccc3c(=O)c12,-23%
22,Cc1cccc(OCC(=O)Nc2ccc(N3CCN(C(=O)c4ccco4)CC3)cc2)c1,-15%
23,CC(C)(C)Nc1nc(-c2ccccn2)nc2ccccc12,-31%
24,COc1ccc(NC(=O)c2ccc(-c3ccc(-c4noc(C)n4)cc3C)cc2)cc1N1CCN(C)CC1,-16%
25,C[C@H]1CN([C@@H](C)CO)C(=O)Cc2cc(NC(=O)CCN3CCOCC3)ccc2O[C@@H]1CN(C)Cc1ccc(Oc2ccccc2)cc1,-27%

row,SMILES,inhibition
1,Cc1ccccc1OCc1nnc(SCC(=O)Nc2ccc(N3CCOCC3)c(Cl)c2)n1C,-46%
2,CN(C)CCc1cc2c(c3c1ccc1ccccc13)OCO2,-26%
3,C#CCOCCOCCOCCNc1nc(N2CCN(C(=O)CCCCCCCCCCNC(=O)[C@H]([C@@H](C)CC)n3cc(CCCCN=C(N)N)nn3)CC2)nc(N2CCN(C(=O)CCCCCCCCCCNC(=O)[C@H](CO)n3cc(CCCCCN)nn3)CC2)n1,-38%
4,CCCCCN=C(N)NN=Cc1c[nH]c2ccc(OC)cc12,-11%
5,Cc1cc(/C=C2\SC(=Nc3ccc(F)cc3)NC2=O)c(C)n1-c1ccc(S(N)(=O)=O)cc1,28%
6,CC[C@@H](C)[C@@H]1CN([C@@H](CN2CCC[C@H]2CN2C(N)=NC[C@@H]2Cc2ccccc2)C(C)C)C(=N)N1CCCC1CCCC1,-104%
7,COc1ccc(C(=O)c2coc3ccc(O)c(CN4CCCCC4)c23)cc1,-53%
8,Oc1c(CN2CCOCC2)cc(COCc2ccccc2)c2cccnc12,-145%
9,O=C(C1=C[C@@H](c2ccc(C(F)(F)F)cc2)C[C@@H](OCCCCO)O1)N1CCN(Cc2ccc3c(c2)OCO3)CC1,-20%
10,CCN(C(=O)CN1CCN(S(=O)(=O)c2cc(Cl)ccc2Cl)CC1)c1c(N)n(Cc2ccccc2)c(=O)[nH]c1=O,99% (active)
11,CCCCCCCCCCCCCCCC[n+]1cccc(C(=O)N(CC)CC)c1,10%
12,CC(C)[C@H](CN1CCC[C@H]1CN1C(N)=NC[C@H]1C(C)C)N1C[C@@H](Cc2ccccc2)N(CCCC2CCCC2)C1=N,92% (active)
13,CN(C)c1ccc(C(CNC(=O)COc2ccc(Cl)cc2)N2CCCC2)cc1 (centres undefined),-25%
14,Nc1nn(-c2ccccc2)c(N)c1N=Nc1ccc2c(c1)OCO2,17%
15,COc1ccc(NCc2nc3ccccc3n2CCOc2ccc(C)cc2)cc1,-75%
16,CCc1ccc(CNc2ccc3c(c2)ncn3C(C)(C)C)cc1,-36%
17,Cc1cc(NN=Cc2ccc(O)cc2)c2cccc(C)c2n1,1%
18,CC(=O)N1CCN(c2ccc(NCc3ccc(-c4ccc(Br)cc4)o3)cc2)CC1,-23%
19,Cc1noc(C)c1S(=O)(=O)N(C)C[C@H]1Oc2c(NC(=O)Nc3ccc(C(F)(F)F)cc3)cccc2C(=O)N([C@H](C)CO)C[C@@H]1C,9%
20,CN(C)c1ccc(NC(=O)c2ccc(Cn3cc([N+](=O)[O-])cn3)cc2)cc1,-9%
21,COc1cc(-c2nnc3sc(Cc4ccc(Cl)cc4)nn23)cc(OC)c1OC,14%
22,CCOc1ccc(Nc2c3ccccc3nc3ccccc23)cc1,-58%
23,COc1ccc(NC(=O)N2CCN(c3ccc([N+](=O)[O-])cc3)CC2)cc1OC,-40%
24,CCC[C@@H](CN1CCC[C@H]1CN1C(N)=NC[C@H]1C(C)C)N1C[C@@H](Cc2ccccc2)N(CCCC2CCCC2)C1=N,-46%
